Molecules are shown by their SMILES.

The first assay is described as follows: viability loss with induced miR-34 in A549 – imaging, A549 dox-inducible miR-34, nuclei and caspase counts, primary screen (AID 1347080). Note: test concentration not given here. The note with it: A549 miR-34 inducible, Hoechst nuclei count, 48 h; measured here: relative caspase fold change +Dox/-Dox.
In the case of `C=CC(=O)Nc1cccc(Nc2nc(Nc3ccc(Oc4ccnc(C(=O)NC)c4)cc3)ncc2F)c1`, the fold change turned out to be 0.336.

As to `O=C(Nc1ccc2c(c1)CCN(Cc1ncn[nH]1)C2)c1ccccc1-c1ccc(C(F)(F)F)cc1`, the fold change amounted to 1.06.

Regarding `CCC(CC)CC1(C(=O)Nc2ccccc2SC(=O)C(C)C)CCCCC1`, the fold change came to 0.858.

Regarding `O=C(Nc1cccc(Cl)c1)Nc1ncc(CCNc2ncnc3ccsc23)s1`, the fold change is 1.09.

Still in this assay, the particulars now being: A549 miR-34 inducible, Hoechst nuclei count, 48 h; measured here: total cells with miR-34 induction; stronger effect = lower value.
For `C=CC(=O)Nc1cccc(Nc2nc(Nc3ccc(Oc4ccnc(C(=O)NC)c4)cc3)ncc2F)c1`, the cell count was 4090.

Take `O=C(Nc1ccc2c(c1)CCN(Cc1ncn[nH]1)C2)c1ccccc1-c1ccc(C(F)(F)F)cc1`: the cell count worked out at 8100.

With `CCC(CC)CC1(C(=O)Nc2ccccc2SC(=O)C(C)C)CCCCC1`, the cell count was found to be 9550.

The compound `O=C(Nc1cccc(Cl)c1)Nc1ncc(CCNc2ncnc3ccsc23)s1` showed a cell count of 2320.
